Results: the supplement of paper PMC3334620
Whole data set: some 33,000 sequences, median “E-score (-0.5 to 0.5)” near -0.0059, cut for the highest 2% near 0.26. The sample holds the highest values, similar sequences and a random draw of the others, so the mix is not that of the screen.

Target: T1, Cin5 (UniProt P40917)
T1 sequence: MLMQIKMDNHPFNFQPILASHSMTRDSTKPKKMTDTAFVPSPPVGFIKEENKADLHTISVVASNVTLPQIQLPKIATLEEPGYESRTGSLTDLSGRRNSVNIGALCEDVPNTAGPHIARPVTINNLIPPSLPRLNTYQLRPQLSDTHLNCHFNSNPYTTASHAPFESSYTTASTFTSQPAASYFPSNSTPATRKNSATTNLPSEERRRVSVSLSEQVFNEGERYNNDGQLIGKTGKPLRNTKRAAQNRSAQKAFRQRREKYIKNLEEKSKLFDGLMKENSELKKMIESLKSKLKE
Assay: PBM E-score (8-mer binding enrichment) (E-score (-0.5 to 0.5)); higher = stronger / more preferred TF binding
Settings: protein concentration: 100 nM; construct: GST-full length
In short: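 Using PURExpress in vitro transcription/translation, GST-tagged yeast transcription factors were made in full-length or DNA-binding-domain form. These were applied at about 100-200 nM to double-stranded universal all-10-mer Agilent arrays, and bound protein was detected with fluorescent anti-GST. Scans were normalised with masliner before the Universal PBM Analysis Suite assigned E-scores to ungapped eight-base words pooled with their reverse complements.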

| Sequence | PBM E-score |
| --- | --- |
| AGCCAAAA | 0.0959 |
| AGCTGATG | 0.14 |
| CTATATTA | 0.325 |
| ATGTGGTG | 0.114 |
| CCGCGGGA | 0.316 |
| TAAATGAA | 0.129 |
| ACCGTTAT | -0.0275 |
| GATATGAA | 0.0853 |
| TACATAAA | 0.323 |
| TACGGGAA | -0.108 |
| GACATAGC | 0.0934 |
| AGAGCGCA | -0.168 |
| TAACAATA | 0.273 |
| CGTTGGGC | -0.0408 |
| AAATGTAA | 0.14 |
| CAGTTACC | -0.0935 |
| AAGCTACC | 0.106 |
| ATGCATTC | 0.163 |
| AAAGACGA | 0.036 |
| AATGTAAT | 0.301 |
| ATAAAGTG | 0.149 |
| CTTTAGCC | 0.0446 |
| CCTGATTA | 0.252 |
| CGTATTAG | 0.109 |
| ACAATTTC | 0.139 |

| Sequence | PBM E-score |
| --- | --- |
| CTACTACA | 0.173 |
| GTAATCCA | 0.281 |
| CAAATGTA | 0.268 |
| AATAATCT | 0.345 |
| CACGGAGG | -0.173 |
| ACGGGCAT | -0.0832 |
| CTAACTAA | 0.15 |
| AAAATGGA | 0.29 |
| GTCAGCCA | 0.07 |
| ATTGGGTC | 0.13 |
| ACGCCTGC | -0.234 |
| TATACAAA | 0.169 |
| CTATTGAG | 0.144 |
| ACCGGTAC | -0.217 |
| ACAGAACA | 0.136 |
| GTTTGGTA | 0.296 |
| ACGATTAG | 0.158 |
| ATGGAACA | -0.0505 |
| CTACACAG | -0.0209 |
| AAATTCTC | -0.0624 |
| AACTTTAT | 0.123 |
| CCTGGTAC | -0.1 |
| CTCTAAGC | 0.0569 |
| ATATATAG | 0.26 |
| CCTCACAG | 0.0094 |

| Sequence | PBM E-score |
| --- | --- |
| CCACATAA | 0.184 |
| ATGATTAA | 0.256 |
| GAATGATA | 0.291 |
| TCTGGGCA | -0.124 |
| ACGATTGC | 0.153 |
| CATAAATA | 0.183 |
| CCCGAGTA | 0.15 |
| TATACTGA | 0.274 |
| ATATAGTC | 0.258 |
| TCAGTGGA | -0.093 |
| CTAAGCTA | 0.162 |
| CCGCATAA | 0.283 |
| TATAAAAA | 0.176 |
| AGATCATA | 0.186 |
| CAATATAC | 0.181 |
| ATCAACGA | 0.0637 |
| ATATACTA | 0.318 |
| CCTATTAC | 0.0787 |
| AGTATATG | 0.183 |
| GCACTACC | -0.00786 |
| ATATCGCA | -0.00978 |
| ATATTACG | 0.376 |
| GAGGGCCC | -0.254 |
| GATTAGTA | 0.254 |
| ATACCTAT | 0.176 |

| Sequence | PBM E-score |
| --- | --- |
| CCTTACTA | 0.0454 |
| AGACAGAG | -0.0616 |
| GTTATTCA | 0.143 |
| CGCTGGGC | -0.295 |
| CATATTAA | 0.275 |
| AGCAGCCC | -0.142 |
| CCGGCGTC | -0.0574 |
| AGTACGAA | 0.167 |
| ACATAAAA | 0.22 |
| CTTGTTTC | 0.0494 |
| TAAATGTA | 0.191 |
| GAACTAGA | -0.00859 |
| GTAAATCA | 0.284 |
| CCCGATAG | -0.0593 |
| ACTAATTC | 0.204 |
| AGGAACAA | -0.0886 |
| AACGATGT | 0.0581 |
| GCACTGCA | -0.0484 |
| CCCACCCG | 0.293 |
| ATATCGAT | 0.265 |
| ATATACAC | 0.134 |
| AATCATAT | 0.193 |
| CTCGATTA | 0.264 |
| CTTATTCC | 0.117 |
| AGCTAGGC | -0.14 |

| Sequence | PBM E-score |
| --- | --- |
| GAGTATTA | 0.178 |
| ACATCATC | 0.344 |
| CCCAGGCC | -0.308 |
| GAACAAAA | 0.278 |
| GGTTCCCA | -0.0888 |
| ACCAAGAT | 0.146 |
| CGTGATTA | 0.273 |
| GAATTATA | 0.101 |
| AGGTAAGG | 0.0286 |
| ATCTCTCA | 0.216 |
| AATTACGC | 0.073 |
| AACCCTAT | 0.107 |
| CCATCATA | 0.05 |
| GAGTAATA | 0.26 |
| TTAGTAAA | 0.269 |
| AAAATGGG | -0.0874 |
| AACATGTC | 0.0503 |
| GAAGCAGC | -0.162 |
| CAGCAAAG | -0.0276 |
| ACCCATTG | -0.0482 |
| GCCCACCC | 0.191 |
| AGGATTAT | -0.0477 |
| AATGCATG | 0.183 |
| AACGTCGG | -0.0613 |
| AATAGTAG | 0.144 |

| Sequence | PBM E-score |
| --- | --- |
| GATCATAA | 0.241 |
| GAAAGAAC | -0.0462 |
| CGTAGATA | 0.0684 |
| CTTACTTA | 0.25 |
| ACTAATCC | 0.125 |
| AACATAAG | 0.328 |
| CCCACCCC | 0.24 |
| CAATCCCG | 0.259 |
| AACATGTG | 0.257 |
| CGGTAACG | -0.0557 |
| AGCCTAAA | -0.0722 |
| ACATGATA | 0.187 |
| AACTATAT | 0.294 |
| ACAATTGT | 0.188 |
| GTTGATTA | 0.268 |
| CAACAGTA | 0.0302 |
| ATATGAAC | 0.132 |
| TAATATCA | 0.26 |
| GATTATGC | 0.172 |
| AGGCCAAC | -0.251 |
| CAAGGGTG | -0.166 |
| AGACTGCT | -0.00887 |
| GCTATATA | 0.153 |
| CTGATCGA | -0.179 |
| CTTAAGAA | 0.0235 |

| Sequence | PBM E-score |
| --- | --- |
| GTAAAAGA | 0.0603 |
| CTTACGAA | 0.26 |
| ACTACTAT | 0.26 |
| CCACCGGA | 0.0953 |
| CTCTATAC | -0.0333 |
| CAGCTTAA | 0.0109 |
| AAAATATA | 0.159 |
| TAATACAA | 0.232 |
| CTCCAGGA | -0.221 |
| ATGTCCAA | 0.0429 |
| GTGCCGTA | 0.0613 |
| ATTGGGTA | 0.0825 |
| CTGCTTCC | -0.178 |
| AGACAGAT | 0.277 |
| GGATTGAA | 0.104 |
| CTCGCGAC | 0.107 |
| GGAGCTAC | -0.236 |
| TAAAATTA | 0.178 |
| ACGTCTCA | 0.124 |
| ATTAAATC | 0.205 |
| GCAGTACC | -0.0675 |
| ACAATTAT | 0.205 |
| CTTGCACC | 0.0355 |
| GAGTGCTA | 0.0563 |
| CTTCCAAA | 0.0243 |

| Sequence | PBM E-score |
| --- | --- |
| ACTTTTCT | 0.0353 |
| ACGTAACG | 0.214 |
| ACTTCTAT | 0.0803 |
| ATTTGTAA | 0.326 |
| CGCGCTTA | 0.297 |
| AGCTTCGG | -0.187 |
| ATTACAAA | 0.306 |
| ATATAACG | 0.273 |
| ATTACGGC | 0.181 |
| CTTTATGC | -0.0141 |
| GTTACTAA | 0.168 |
| AATACGTG | -0.0461 |
| CTGGGTTA | -0.0908 |
| GTTATCTA | 0.131 |
| AATTCGCC | 0.154 |
| CATTGCAA | -0.0643 |
| ATGACGTC | 0.255 |
| ACTAAGAT | 0.2 |
| ACATTCAC | 0.093 |
| AAGAGTTA | -0.0309 |
| CAACGACC | -0.0159 |
| GTCAGCAA | 0.267 |
| ATTAATAC | 0.27 |
| CATATAGG | 0.0225 |
| CCTAATAA | 0.0783 |

| Sequence | PBM E-score |
| --- | --- |
| CAAATATG | 0.117 |
| AATCAAAT | 0.176 |
| ATCTGCGA | 0.00217 |
| CATTATCC | 0.276 |
| AGATTACT | 0.182 |
| AATATTCA | 0.24 |
| AACGATAC | 0.0238 |
| CGATATTC | 0.0444 |
| CCCCATAA | 0.00568 |
| ATAAATAT | 0.226 |
| ATCCAACA | 0.0603 |
| CTAAAGTA | -0.0582 |
| CAATCTTA | 0.0906 |
| CATTACTA | 0.189 |
| TTAGATAA | 0.32 |
| AATCAGTC | 0.0788 |
| ATAATCGC | 0.187 |
| TACGTATA | 0.167 |
| CGCTTACC | 0.15 |
| ACTACCAC | 0.017 |
| CTATAATA | 0.114 |
| CAGTAACC | -0.021 |
| CGACTGGA | -0.167 |
